The nature of test [1]: NCI Yeast Anticancer Drug Screen. Data for the rad50 strain (AID 155).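 Also: 0% = growth of vehicle-only cultures of the same strain.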 As to conditions: S. cerevisiae rad50 strain growth inhibition; at 50.0 µM; active compounds read high. The method, boiled down:
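Compounds were tested on a yeast strain with an engineered DNA damage repair alteration; the reported value is growth inhibition normalised to vehicle treatment.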

Test [2] is described as follows: NCI Yeast Anticancer Drug Screen. Data for the mec2-1 strain (AID 157). As to conditions: S. cerevisiae mec2-1 strain, at 50.0 µM, active compounds read high. The method, boiled down: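 Test agents were screened against the mec2-1 yeast strain, with defined DNA repair or cell cycle alteration. Growth was scored as inhibition against vehicle-only controls.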
The nature of test [3]: NCI Yeast Anticancer Drug Screen. Data for the sgs1 mgt1 strain (AID 161).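 Also: 0% = growth of cultures given vehicle only.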 As to conditions: S. cerevisiae sgs1 mgt1 strain, at 50.0 µM, active compounds read high. The method, boiled down: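 Genetically altered yeast, compound exposure, growth inhibition relative to vehicle.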
Test [4] can be described thus: NCI Yeast Anticancer Drug Screen. Data for the cln2 rad14 strain (AID 165).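 Also: 0% = growth equal to vehicle treated cultures.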 The conditions noted are these: S. cerevisiae cln2 rad14 strain, at 50.0 µM, active compounds read high. The method, boiled down: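 Growth of compound-exposed yeast (cln2 rad14 genotype) measured and expressed as inhibition relative to vehicle.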
The nature of test [5]: NCI Yeast Anticancer Drug Screen. Data for the bub3 strain (AID 167). The conditions noted are these: S. cerevisiae bub3 mutant strain, at 50.0 µM, active compounds read high. Put shortly:
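Growth of a checkpoint-deficient yeast mutant is measured after compound exposure. Values represent inhibition relative to vehicle.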

The nature of test [6]: NCI Yeast Anticancer Drug Screen. Data for the mlh1 rad18 strain (AID 175). As to conditions: S. cerevisiae mlh1 rad18 strain growth inhibition; at 50.0 µM; active compounds read high. The method, boiled down:
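In this whole-cell yeast screen, a strain with altered DNA damage repair is challenged with compound, and its growth is measured against matched vehicle-treated controls.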

This is part of a sample that, as a whole, favours compounds with a hit. Of some 79,000 tested, about 15% had one in any assay. Unmarked numbers belong to inactive results. Active and inactive are the calls of the source. Rule as the data show it: active = growth inhibition above about 70%; inactive = the rest.

We go through 19 compounds from PubChem BioAssay (NCI).

Regarding `CC(c1ccccc1)C(C)(C#N)c1ccccc1` (centres undefined), the growth inhibition was 2.8% in test [1]; 23.1% in test [2]; 15.8% in test [3]; 33.5% in test [4]; 10.5% in test [5]; 40.4% in test [6].

Consider `C/C(=N\N=C(/C)c1ccc(Br)s1)c1ccc(Br)s1`, for which the growth inhibition is -42.5% in test [1]; -35% in test [2]; -23.7% in test [3]; -18.3% in test [4]; -12.8% in test [5]; -28.1% in test [6].

For `COc1ccc2c(c1)OCCN(C)OC2c1cccc(Cl)c1` (centres undefined), the growth inhibition in test [1] is -4.55%; in test [2], -6.45%; in test [3] it was -7.15%; in test [4] it was -5.15%; in test [5] it was 9.4%; in test [6], 6.7%.

On to `Cc1cc(C)c(C2CNCc3cc4c(cc32)CNCC4c2c(C)cc(C)cc2C)c(C)c1` (centres undefined), for which the growth inhibition is -16.3% in test [1]; -32.8% in test [2]; -46% in test [3]; -44.9% in test [4]; -62.8% in test [5]; -131% in test [6].

As for `Nc1ccc2c(c1)Cc1cccc(N)c1-2`, the growth inhibition in test [1] is 31.8%; in test [2], 11.2%; in test [3], 0.7%; in test [4], 11%; in test [5], 7.2%; in test [6], 1.9%.

As to `O/N=C1/CC2(N3CCOCC3)C3CC/C(=N\O)C2CC1(Cc1ccccc1)C3` (centres undefined), the growth inhibition in test [1] was 2.75%; in test [2], 0.25%; in test [3], 17.1%; in test [4], 27.7%; in test [5], -11.2%; in test [6], -10%.

Consider `COC(=N)C(C)C`, for which the growth inhibition in test [1] was 26.4%; in test [2], 14.9%; in test [3], 4.9%; in test [4] it was 13.1%; in test [5], -6.2%; in test [6] it was 22.6%.

`NC(CCC(=O)NC1(C(=O)O)C2CC3CC(C2)CC1C3)C(=O)O` (centres undefined): the growth inhibition is 6% in test [1]; -0.1% in test [2]; -5% in test [3]; -18% in test [4]; -4.4% in test [5]; 4.85% in test [6].

`COC(=O)C(N)Cc1ccc(OC)cc1` (centres undefined): the growth inhibition in test [1] was -4.95%; in test [2] it was -9.25%; in test [3], 8.1%; in test [4] it was -1.95%; in test [5], 7.6%; in test [6], 3.75%.

As for `COC(=O)C1CC(=O)N(C)c2sc(C)c(C)c2C1=O` (centres undefined), the growth inhibition in test [1] was 83.9% (active); in test [2], 94.5% (active); in test [3] it was 89% (active); in test [4] it was 36.5%; in test [5], 87.7% (active); in test [6] it was 95.7% (active).

In the case of `O=C(NCC(F)(F)C(F)(F)C(F)(F)C(F)(F)C(F)(F)C(F)(F)C(F)(F)F)Oc1ccccc1`, the growth inhibition is 39.2% in test [1]; 3.3% in test [2]; 26.7% in test [3]; 9.45% in test [4]; -2.05% in test [5]; 3.35% in test [6].

For `O=C(O)Cc1cccc2nnnn12`, the growth inhibition in test [1] is 14.2%; in test [2], -17.8%; in test [3], -7.5%; in test [4] it was 15.1%; in test [5], -4.75%; in test [6], 23.9%.

Consider `CN(C)NC(=O)Oc1ccc(Cl)cc1`, for which the growth inhibition in test [1] is -0.25%; in test [2], -0.35%; in test [3], -11.4%; in test [4], -4.55%; in test [5], -33.3%; in test [6], 2.75%.

With `C=Cc1ccc(C)[n+](C[Si](C)(C)O[Si](C)(C)C)c1`, the growth inhibition in test [1] was -7.75%; in test [2], -39%; in test [3], -8.95%; in test [4] it was 19.4%; in test [5], -22.9%; in test [6], -20.7%.

Take `Cc1cc(C)c(CCC(=O)O)c(C)c1`: the growth inhibition in test [1] was 6.95%; in test [2] it was 4.8%; in test [3], -0.3%; in test [4], 6.6%; in test [5] it was -7.1%; in test [6], -1.25%.

In the case of `Brc1cccc(CCOCc2ccccc2)c1`, the growth inhibition in test [1] was 8.45%; in test [2], -11.6%; in test [3], -4.3%; in test [4], 2.05%; in test [5], 0.5%; in test [6] it was -3.9%.

As to `CC1(C)CC2(CC(C)(C)N1O)NC(=O)OC2=O`, the growth inhibition in test [1] is 2.5%; in test [2] it was -5.3%; in test [3] it was -1.05%; in test [4], -18.6%; in test [5], -23.1%; in test [6] it was 1.3%.

On to `CCC1CNCCC1CC(=O)O` (centres undefined), for which the growth inhibition in test [1] was 7.95%; in test [2] it was -12.8%; in test [3], -2.05%; in test [4] it was 24.8%; in test [5], -1.2%; in test [6] it was -22.2%.

As for `CCCCCCCCCCCCn1c2nc(=O)[nH]c(=O)c-2nc2ccccc21`, the growth inhibition is -3.35% in test [1]; 3.75% in test [2]; -8.15% in test [3]; 4.25% in test [4]; -0.2% in test [5]; -26.1% in test [6].
